Measured values from the supplement of paper PMC6555819.

Experiments:
Test in all cases: PBM binding z-score (relative to random genomic background probes); higher = stronger binding; sequences stand for … in GC…GCGATTGACAGCGTAGAATGAAGG
[1] = system: PPARg:RXRa DBDmut IVT, anti-RXR (DBD mutation: RXRa K156A/R161A, NR concentration 270 nM, RXRa partner concentration 90 nM)
Outline: (§1)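 Custom Agilent 4×180K protein-binding microarrays carried double-stranded probes. Their 34-nt variable regions held direct-repeat seeds, single-nucleotide variants, half-site ablations and random human genomic background sequences. Arrays were incubated 1 h with ligand-free nuclear receptor dimers in PBS pH 7.4, 2% milk, 0.02% Triton X-100, 1 mM DTT, 0.2 mg/mL BSA and 0.4 mg/ml salmon testes DNA. Antibodies against each partner (one per run) detected binding, and scanned fluorescence was regression-normalized. Binding z-scores use random background probes as reference.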

[2] = system: PPARg:RXRa IVT, anti-PPARg (NR concentration 270 nM, RXRa partner concentration 90 nM)
Outline: as §1

[3] = system: PPARg DBDmut:RXRa IVT, anti-PPARg (DBD mutation: PPARg1 K132A/R137A, NR concentration 270 nM, RXRa partner concentration 90 nM)
Outline: as §1

[4] = system: PPARg DBDmut IVT, anti-PPARg (DBD mutation: PPARg1 K132A/R137A, NR concentration 270 nM)
Outline: as §1

[5] = system: PPARg homodimer (NR concentration 180 nM)
Outline: as §1

[6] = system: PXR:RXRa (NR concentration 270 nM, RXRa partner concentration 90 nM)
Outline: as §1

[7] = system: PXR homodimer (NR concentration 270 nM)
Outline: as §1

[8] = system: RARa:RXR (NR concentration 270 nM, RXRa partner concentration 90 nM)
Outline: as §1

[9] = system: RARa homodimer (NR concentration 270 nM)
Outline: as §1

[10] = system: RARb:RXRa (NR concentration 270 nM, RXRa partner concentration 90 nM)
Outline: as §1

Sequence | PBM binding z-score [1] | PBM binding z-score [2] | PBM binding z-score [3] | PBM binding z-score [4] | PBM binding z-score [5] | PBM binding z-score [6] | PBM binding z-score [7] | PBM binding z-score [8] | PBM binding z-score [9] | PBM binding z-score [10]
CCAGACAGGTGACAGGTAACTCAGTCTGGTACGC | 1.77 | 1.46 | -0.216 | -0.746 | 0.536 | -0.209 | 0.203 | 0.0624 | 0.656 | 0.724
ACTATTAGTTGAGACAAGGGCAACCGATAGGTTG | -0.102 | 0.38 | 0.684 | 0.362 | 1.21 | 0.594 | 0.47 | 0.553 | 0.821 | 1.17
TCTAGTTGGTCACGGAGGTCACCCACGACGGGTA | 2.32 | 4.17 | 1.19 | 1.25 | 3.92 | 4.61 | 1.6 | 4.66 | 1.42 | 3.89
GCTGCTAGGTTAGGTTGGTCAGCTAACGGGTACG | 1 | 0.292 | -1.46 | -0.928 | -0.465 | -0.364 | -0.359 | -0.327 | -0.345 | 0.767
ATCGAAAGGTCGACGAGGTGAGTGTACACCGTTT | 1.06 | 2.45 | 1.21 | 0.365 | 1.48 | 3.37 | 1.03 | 3.93 | 0.268 | 3.89
TCTTGAAGATCAATAGAGGTTAAGAAAGTGCGCT | 1.44 | 0.203 | 0.527 | 0.485 | -0.0803 | 3.15 | 0.215 | 1.81 | -0.211 | 0.913
CCTCGGAGGACTACAGGAGGTCAGAGCTGCCAGA | -0.516 | -0.34 | -1.03 | -2.28 | 0.985 | 2.04 | 0.121 | 2.24 | -0.496 | 1.93
TGGCCTAGGTCATTGGGCCAGTATAGTACGCATC | 1.95 | 3.78 | -0.594 | -1.26 | 1.98 | 1.4 | -0.797 | 1.97 | -0.131 | 3.72
CCGACTGGGGCAGAAAGGTTTCCATACCATCCGG | 1.64 | 0.908 | -1.84 | -1.79 | -0.677 | -0.755 | -0.948 | -0.82 | -1.09 | 0.352
CCAGACAGGTGAGAAGGTGACTCAGCCTCGATTA | 1.19 | 0.996 | 0.0696 | -0.454 | 0.821 | -0.175 | 0.603 | 0.235 | 0.708 | 1.02
ATCGAAAGGTCGAAGGTTAGTATACCCACCCGAA | 0.165 | 2.11 | 1.15 | 0.865 | 1.68 | 3.34 | 0.404 | 4.69 | 1.42 | 3.76
TCTAGCAGGCCCGAGGGTCACTCAAGAGGTACGG | 0.262 | -0.284 | -0.445 | -0.801 | 0.169 | 1.35 | -0.577 | 2.07 | -0.992 | 1.94
ATATGTAGGTTACATCCCGGTCATTCAGGCTATG | 7.52 | 7.38 | 2.01 | 2.46 | 1.78 | 1.39 | 0.762 | 1.6 | 0.487 | 1.99
CTCGAAAAGTCGTGCTCAGGTGAGTATACCAAAC | -0.109 | 0.391 | 0.0169 | 0.325 | 1.15 | 0.0376 | 0.0183 | 0.523 | -0.119 | 0.264
TTACCAAGGTGAAAGGACGTTGATGCACGCCTTG | 1.91 | 2.84 | 0.863 | 0.655 | 0.691 | -0.0719 | -0.136 | 0.603 | -0.181 | 1.6
CCGACTGGGGCAAAGGTTGCCATACTCAGTACGA | 4.21 | 4.73 | -0.511 | -0.658 | 0.733 | 0.388 | -0.135 | 1.14 | -0.228 | 1.03
CCTGCTAGGTCACGGTCAGCTAATCTACAGTATG | 5.34 | 5.12 | 1.07 | 0.203 | 2.79 | 2.08 | -0.469 | 3.24 | 1.67 | 4.46
CGACCAAGGTCAAAGGTCAGTGAAGAGATGACGG | 4.11 | 6.17 | 1.79 | 0.574 | 5.46 | 7.16 | 1.55 | 9.08 | 2.47 | 5.95
GCCAGTTGGTCAGTAAAAGGTCACACACCGGTCG | 0.399 | 2.44 | 0.21 | 0.231 | 3.78 | 5.1 | 1.14 | 5.76 | 1.88 | 4.14
ACTATTAGTTGAGACGAGGGCATCCGATAGGTTG | 0.0561 | -0.111 | 1.09 | 0.274 | -0.612 | 1.7 | 0.926 | 0.817 | 0.577 | 0.742
GCTGCTAGGTCAACTGATGGTCAGCAAAAGCTCG | 4.86 | 3.95 | -0.344 | 0.121 | 1.67 | 1.68 | -0.304 | 2.93 | 0.266 | 4.52
TCTCGGAGGACACGAAGGTCAGAGGTTTCCAGAG | 1.38 | 1.27 | -0.769 | -0.978 | 1.73 | 2.39 | 1.24 | 2.75 | 0.0674 | 3.42
GCGACTGGGGCAAAGCAGGTTATCATAAGGTTGG | 4.56 | 3.61 | -0.685 | -0.693 | -0.345 | 0.44 | -0.841 | 0.549 | -0.943 | 0.894
